Bioassay records: PubChem BioAssay, several laboratories
An excerpt weighted towards active compounds, which were near 3.9% of everything screened.
HIF activator: HIF pathway transcriptional activation; U2OS HRE-luciferase reporter, luminescence; normalized: DMSO 0%, desferrioxamine 100%; activation, % at 7.5 µM (by protocol); 300,000 compounds, 0.32% hits;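 active = mean activation of at least 10% of the iron chelator positive control signal, with at least half of replicates also reaching 10%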
PLCg1 inh: PLC-gamma1 (human) inhibition, primary screen | P19174 | purified PLC-gamma1, fluorogenic substrate, fluorescence | inhibition, % at 12.2 µM | 370,000 compounds, 0.84% hits
sPLA2-III inh: Inhibits HGIII-sPLA2 liposome hydrolysis, primary screen; Q9NZ20; QFRET BODIPY PC-A2 liposome hydrolysis, fluorescence; inhibition, % at 12.2 µM; 370,000 compounds, 0.56% hits; AID 743126;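 active = inhibition above mean plus 3 SD of compounds lying within the high and low control bounds, cut at about 19% in these data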
PLCb3 inh: PLC-beta3 (human) inhibition, primary screen; 370,000 compounds, 0.18% hits; Q01970; Purified PLC-beta3, fluorogenic substrate, fluorescence; inhibition, % at 12.2 µM; in the data active = inhibition above about 11%
CR mimetic SO: yeast age-related superoxide inhibition as caloric restriction mimetic | AID 2690 | 330,000 compounds, 0.18% hits | S. cerevisiae aged cells, superoxide DHE fluorescence; hits give low values | superoxide response (% of plate mean), % at 10 µM;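 active = superoxide response under a set limit, about three screen SD below normal, cut at about 65% in these data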;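 also: yeast aged for seven days with compound at 30 °C before DHE staining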
AHR activator: activates the human aryl hydrocarbon receptor. P35869. AHR-responsive luciferase reporter cells, luminescence. activation, % at 5 µM. 320,000 compounds, 2.5% hits. AID 2796; in the data active = activation above about 47%
Target sequence (P35869 whole entry, looked up): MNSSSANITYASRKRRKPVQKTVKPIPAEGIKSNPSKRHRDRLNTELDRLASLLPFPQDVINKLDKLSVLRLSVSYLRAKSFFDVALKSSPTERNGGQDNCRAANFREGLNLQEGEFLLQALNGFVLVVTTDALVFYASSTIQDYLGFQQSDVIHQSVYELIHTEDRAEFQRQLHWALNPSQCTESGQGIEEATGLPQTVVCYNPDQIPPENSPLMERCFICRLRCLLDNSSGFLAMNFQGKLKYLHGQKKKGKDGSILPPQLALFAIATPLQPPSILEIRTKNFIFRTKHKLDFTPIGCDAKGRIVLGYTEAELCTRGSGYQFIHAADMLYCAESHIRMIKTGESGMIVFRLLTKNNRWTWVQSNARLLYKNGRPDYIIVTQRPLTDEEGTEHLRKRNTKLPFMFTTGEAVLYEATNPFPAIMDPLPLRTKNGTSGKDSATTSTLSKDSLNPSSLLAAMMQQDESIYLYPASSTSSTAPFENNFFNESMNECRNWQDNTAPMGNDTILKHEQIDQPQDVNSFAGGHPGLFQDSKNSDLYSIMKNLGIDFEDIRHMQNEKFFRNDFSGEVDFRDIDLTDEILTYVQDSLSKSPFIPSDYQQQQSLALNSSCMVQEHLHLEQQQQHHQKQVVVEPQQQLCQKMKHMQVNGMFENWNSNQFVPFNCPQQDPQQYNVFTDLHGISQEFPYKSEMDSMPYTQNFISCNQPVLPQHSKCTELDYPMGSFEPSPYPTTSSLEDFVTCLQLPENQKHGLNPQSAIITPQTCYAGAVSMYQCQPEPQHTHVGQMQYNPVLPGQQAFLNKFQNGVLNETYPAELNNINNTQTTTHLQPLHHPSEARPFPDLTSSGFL
PLCg1 ctr: inhibits human PLC-gamma1 in PLC-beta3 counter-screen; inhibition, % at 12.3 µM; shares compounds with PLCg1 inh; purified PLC-gamma1, fluorogenic substrate, fluorescence; 3,300 compounds, 3.1% hits
PLCb3 confirm: human PLC-beta3 inhibition, confirmation | shares compounds with PLCg1 inh | purified PLC-beta3, fluorogenic substrate fluorescence | inhibition, % at 12.3 µM | 3,300 compounds, 1% hits | AID 743261; in the data active = inhibition above about 11%
Each line names hits and unclear results; the compound was inactive in the other large screens (follow-up assays come after a bar, where shown). Rule as the data show it, unless noted: active = inhibition above about 9.5%; inactive = the rest.

Cn1cccc1/C=N/NC(=O)c1cccnc1	none
CCC(=Cc1ccc(CC)cn1)CC	none
COc1ccc([N+](=O)[O-])cc1NC(=O)C(C)OC(=O)CSC(C)C(=O)Nc1cc(C)on1 (stereo not given)	PLCg1 inh 10 | PLCg1 ctr inactive | PLCb3 confirm inactive
Oc1[nH]c2ccccc2c1N=Nc1ccccc1	none
COc1nccc(C(F)(F)F)c1C(=O)NC(=O)Nc1c(C)cccc1C	none
COc1ccc(C(C)NCCC(c2ccc(OC(C)C)cc2)c2ccccc2OC)cc1 (stereo not given)	PLCg1 inh 16 (no result: AHR activator) | PLCg1 ctr inactive | PLCb3 confirm inactive
CCc1ccc(C2(C)SC(NC(C)=O)=NN2C(C)=O)cc1 (stereo not given)	PLCg1 inh 13.0 | PLCg1 ctr inactive | PLCb3 confirm inactive
OCCCn1c(CCNc2nc(-c3ccc(Cl)cc3)cs2)nc2cc(C(F)(F)F)ccc21	none
S=C(Nc1cccc2ccccc12)Nc1cccc2ccccc12	none (no result: HIF activator, CR mimetic SO, AHR activator)
CCOC(=O)[C@]12CCCCC/C=C\1N(Cc1ccc(OC)cc1)C(=O)[C@H]2CC(=O)NCCCCc1ccccc1	none (no result: HIF activator, CR mimetic SO, AHR activator)
CC(NC(=O)c1ccc(Br)cc1)c1ccc2c(c1)CCCC2 (stereo not given)	none
COc1cc(NC(=O)c2ccccc2)c(OC)cc1NC(=O)CN1CCN(c2ccccn2)CC1	none
COC(=O)N/N=C/c1ccc(-c2cccc(Cl)c2)o1	none
Cc1ccc(-n2nnnc2CNC(=O)C2CC(=O)N(c3ccccc3)C2)cc1C (stereo not given)	PLCg1 inh 13.4 | PLCg1 ctr inactive | PLCb3 confirm inactive
CC(C)=NOc1nc(N(C)C)nc(N2CCOCC2)n1	PLCg1 inh 11, PLCb3 inh 11 | PLCg1 ctr inactive | PLCb3 confirm inactive
COC(=O)[C@]12C[C@H](CC(=O)NCc3ccc(OC)c(OC)c3)C(=O)N(CCC3=CCCCC3)C1=C[C@H](C(C)C)O[C@@H]2C1CC1	none (no result: HIF activator, CR mimetic SO, AHR activator)
COC(=O)C(NC(=O)c1ccccc1C)(Nc1ncc(S(=O)(=O)c2ccc([N+](=O)[O-])cc2)s1)C(F)(F)F (stereo not given)	PLCg1 inh 12.1 | PLCg1 ctr inactive | PLCb3 confirm inactive
CC(=O)Nc1ccc(NC(=O)CSc2nc(N)c(NC(=O)c3ccco3)c(=O)[nH]2)cc1	PLCg1 inh 12 | PLCg1 ctr inactive | PLCb3 confirm inactive
Cc1csc(SCC(=O)Nc2cccc(S(=O)(=O)N3CCOCC3)c2)n1	none
Cc1ccc(CNC(=O)Cn2cccc2C(=O)c2ccccc2)cc1	PLCg1 inh 11.9 | PLCg1 ctr inactive | PLCb3 confirm inactive
CCOC(=O)[C@]12CCC=C1N(Cc1cccc3ccccc13)C(=O)[C@H](CC(=O)NCCCOC)C2	none (no result: HIF activator, CR mimetic SO, AHR activator)
CC(=O)Oc1ccc(C(=O)Nc2cccc(C(=O)c3ccc(C)c(C)c3)c2)cc1	PLCg1 inh 15 | PLCg1 ctr inactive | PLCb3 confirm inactive
CCCc1cc(=O)oc2cc(C)cc(OCC(=O)NCC(O)c3ccccc3)c12 (stereo not given)	none
O=C(Cn1cccc1C(=O)c1ccccc1)NCc1ccc(Cl)cc1	none
COc1ccc(-c2cc(C(=O)Nc3ccc(C)c(C)c3)no2)cc1	PLCg1 inh 12 | PLCg1 ctr inactive | PLCb3 confirm inactive
CCOC(=O)CC[C@@H]1CC[C@]2(CCCN(Cc3nccs3)C2)O1	none (no result: HIF activator, CR mimetic SO, AHR activator)
Nn1cnnc1N/N=C/c1ccc(Cl)c([N+](=O)[O-])c1	PLCg1 inh 11.8 | PLCg1 ctr inactive | PLCb3 confirm inactive
COc1ccc(OC)c(S(=O)(=O)N2CCCC(N3CCN(c4ccccc4)CC3)C2)c1 (stereo not given)	PLCg1 inh 11 | PLCg1 ctr inactive | PLCb3 confirm inactive
O=C(NCCC1=CCCCC1)C(=O)NCC(c1ccco1)N1CCN(c2ccccc2)CC1 (stereo not given)	PLCg1 inh 13 | PLCg1 ctr inactive | PLCb3 confirm inactive
